# Measured values as given in the supplement of paper PMC10042075.
# Values joined by “and” are separate entries in the source; they are usually repeats but may differ in a detail not shown here. Equal values may be shown once. Where a name gives a salt, the structure may show the parent alone. ± gives the standard deviation of the averaged measurements.
# System: LASCPC-01
# Assay: cell viability relative to DMSO control (fraction); higher = less growth inhibition (more viable cells)
# Conditions: 2 µM; 72 h
# Method: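 High-throughput single-dose screen in the LASCPC-01 NEPC cell line in 384-well plates. Cells were treated with each compound at 2 µM for 72 h, and viability was read by CellTiter-Glo luminescence. Values are normalised to the DMSO control (compound/DMSO) from three replicates; only the 5-HT-related subset of the 7315-compound library is given.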
row,SMILES,cell viability
1,CC(C)COc1ccc(CNC(=O)N(Cc2ccc(F)cc2)C2CCN(C)CC2)cc1 [Pimavanserin tartrate],0.514
2,COc1cc(N)c(Cl)cc1C(=O)NC1CCN(CCCOc2ccc(F)cc2)CC1OC (stereo not given) [Cisapride],0.803
3,COc1ccccc1N1CCN(CCCNc2cc(=O)n(C)c(=O)n2C)CC1 [Urapidil HCl],0.425
4,O=C(OC1C[C@@H]2CC3C[C@H](C1)N2CC3=O)c1c[nH]c2ccccc12 (stereo not given in full) [Dalasetron Mesylate Hydrate],0.985
5,Cn1cc(C(=O)OCC2CCN(CCNS(C)(=O)=O)CC2)c2ccccc21,0.959
6,NC(N)=NC(N)=Nc1ccccc1 [1-Phenylbiguanide],0.991
7,Cc1[nH]cnc1CN1CCc2c(c3ccccc3n2C)C1=O [Alosetron hydrochloride],1.11
8,Cc1cc2c(cc1Cl)N(C(=O)Nc1cccc3ncccc13)CC2,0.693
9,CN1CCN(C2=Nc3cc(Cl)ccc3Nc3ccccc32)CC1 [Clozapine],1.24
10,Cc1cc(NC(=O)Nc2ccc3c(ccn3C)c2)sn1,0.944
11,CC(=O)c1ccc2c(c1)N(CCCN1CCC(CCO)CC1)c1ccccc1S2 [Piperacetazine],0.764
12,C=C1C(=O)O[C@H]2[C@H]1CC/C(C)=C/CC[C@@]1(C)O[C@@H]21 [Parthenolide],0.323
13,COc1cccc([C@H](O)C2CCN(CCc3ccc(F)cc3)CC2)c1OC [Volinanserin],1.06
14,Cc1ncc(CO)c(CO)c1O [Metadoxine],1.13
15,O=C(O)Cc1c[nH]c2ccc(O)cc12 [5-Hydroxyindolacetic acid],0.928
16,O=C1[C@@H]2[C@H]3CC[C@H](C3)[C@@H]2C(=O)N1CCCCN1CCN(c2ncccn2)CC1 [Tandospirone citrate],0.477
17,Fc1ccc([C@@H]2CCNC[C@H]2COc2ccc3c(c2)OCO3)cc1 [Paroxetine HCl],1.02
18,O=C1Cc2cc(CCN3CCN(c4nsc5ccccc45)CC3)c(Cl)cc2N1 [Ziprasidone],0.987
19,CC(C)c1cc(-c2ccc(F)c3ccccc23)nc(N)n1,1.05 and 0.845 and 0.897
20,Cc1nc2n(c(=O)c1CCN1CCC(c3noc4cc(F)ccc34)CC1)CCCC2 [Risperidone],0.99

row,SMILES,cell viability
1,Cc1ccc(Sc2ccccc2N2CCNCC2)c(C)c1,1.01
2,Cn1ccc2cc3c(cc21)CCN3C(=O)Nc1cccnc1,1.06
3,COCCCN1CCC(NC(=O)c2cc(Cl)c(N)c3c2OCC3)CC1 [Prucalopride],0.922
4,CC(C)COc1ccc(CNC(=O)N(Cc2ccc(F)cc2)C2CCN(C)CC2)cc1 [Pimavanserin],0.72
5,CN1CC2c3ccccc3Oc3ccc(Cl)cc3C2C1 (stereo not given) [Asenapine Maleate],1.1
6,CC(N)C(=O)OC(C)(C)Cc1ccc(Cl)cc1 (stereo not given) [Alaproclate hydrochloride],1.13
7,CNc1nn2c(C)c(N(C)C)c(C)nc2c1S(=O)(=O)c1ccccc1,0.978
8,Clc1ccc2c(c1)N=C(N1CCNCC1)c1ccccc1N2 [N-Desmethylclozapine],0.907
9,O=S(=O)(c1ccccc1)c1cnc2c(N3CCNCC3)cccc2c1,0.879
10,CN(C)CCCC1(c2ccc(F)cc2)OCc2cc(C#N)ccc21 (stereo not given) [Citalopram hydrobromide],1.06
11,N=C(N)NC(=N)Nc1ccccc1 [Phenylbiguanide],0.637
12,O=C1[C@@H]2[C@H]3CC[C@H](C3)[C@@H]2C(=O)N1C[C@@H]1CCCC[C@H]1CN1CCN(c2nsc3ccccc23)CC1 [Lurasidone hydrochloride],0.876
13,COc1ccccc1N1CCN(CCCNc2cc(=O)n(C)c(=O)n2C)CC1 [Urapidil],1.18
14,CN(C)C(=O)N[C@H]1CC[C@H](CCN2CCN(c3cccc(Cl)c3Cl)CC2)CC1 [Cariprazine],0.892
15,COCCCC/C(=N\OCCN)c1ccc(C(F)(F)F)cc1 [Fluvoxamine maleate],1.07 ± 0.028
16,CCCCN1CCC(CNC(=O)c2c3n(c4ccccc24)CCCO3)CC1 [Piboserod],1.21
17,CCN(CC)CCOC(=O)C(Cc1cccc2ccccc12)CC1CCCO1 (stereo not given) [Nafronyl oxalate],1.07
18,CCOc1cc(N)c(Cl)cc1C(=O)NCC1CN(Cc2ccc(F)cc2)CCO1 (stereo not given) [Mosapride Citrate],0.912
19,O=C1CCc2ccc(OCCCCN3CCN(c4cccc(Cl)c4Cl)CC3)cc2N1 [Aripiprazole],1.05
20,COc1cc(N)c(Cl)cc1C(=O)OCCN1CCCCC1,0.718
